# Results filed as inconclusive are left out. Calls of active or inactive are those of the source. Calls come from the whole dose curve; as a rule, active = well fitted inhibition curve with a large enough effect; inconclusive = small, poorly fitted or top-dose-only effect; inactive = no such curve, though single readings can be large or run the other way.
# Assay: InCell qHTS Assay for Inhibitors of the mTORC1 Signaling Pathway in MEF (Tsc2-/-, p53-/-) Cells: Hit Validation;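 note: phospho-S6 Ser235/236 signal normalized to propidium iodide cell count per well; nearly all actives have a fitted effect of over 75% in size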
# Details: phospho-rpS6 immunofluorescence, 24 h; activity change, negative = inhibition: at 38.3 µM (top of the series)
# Potency is the fitted concentration of half-maximal effect.
Structure (SMILES),"activity change, negative = inhibition [%]",Potency
CCCCN(C)CCNC(=O)c1cc2c(=O)n(C)c3ccccc3c2n1C,-100,
Cc1cccc(CSc2cn(CC(=O)N3CCCCCC3)c3ccccc23)c1,-100,
CCCSc1ncc(Cl)c(C(=O)Nc2ccc(S(=O)(=O)N3CCCCC3C)cc2)n1 (configuration not stated),-100,
CCc1ccc(NC(=O)C2CCCN(S(=O)(=O)c3c(C)noc3/C=C/N(C)C)C2)cc1 (configuration not stated),,14.7 µM (active)
CCCCOCc1cc(CN2CCN(c3cccc(Cl)c3)CC2)c(O)c2ncccc12,-100,
COc1ccccc1NC(=O)CSc1ccc(-c2ccccn2)nn1,-100,
CCCCNC(=O)CSc1nc2nc(C)c(Cc3ccccc3C)c(C)n2n1,-100,
COc1cc(Cl)c(C)cc1NC(c1ccccc1)c1nnc(-c2ccccc2Cl)o1 (configuration not stated),-100,
CCC(Sc1nncn2c1cc1oc(C)cc12)C(=O)Nc1ccc(F)cc1 (configuration not stated),-100,
Cc1cccc(N(CC(=O)NCCSc2ccc(Cl)cc2)S(=O)(=O)c2ccccc2)c1C,-100,
O=C(NCc1ccccc1)c1ccc2c(c1)N(Cc1ccccc1F)C(=O)c1ccccc1S2=O (configuration not stated),-100,
COc1ccccc1C(=O)Nc1ccc(-c2cc(C(F)(F)F)nn2-c2ccccc2)cc1,-100,
CCc1ccc(NC(=O)C2CCCN(S(=O)(=O)c3cccc4cccnc34)C2)cc1 (configuration not stated),-100,
O=C(Nc1cccc(C(F)(F)F)c1)c1cnn(-c2cccc(F)c2)c1C1CCNCC1,-100,
CCCOC(=O)c1c(C)oc2c1cc(NS(=O)(=O)c1ccc(OCC)cc1)c1ccccc12,-15.2,
CS(=O)(=O)N(CC(=O)NCCc1ccccc1)c1cc(C(F)(F)F)ccc1Cl,-100,
CC(CNC(=O)c1ccc(Nc2nc3ccccc3n3nnnc23)cc1)c1ccccc1 (configuration not stated),-100,
COc1ccc(OCc2nc3c4c(-c5ccccc5)c(-c5ccccc5)oc4ncn3n2)cc1,-100,
CC(=O)Nc1ccc2nc(-c3cc(C)ccc3C)[nH]c2c1,-100,
O=S(=O)(c1ccccc1)n1nc(-c2ccc(Cl)cc2)nc1NCc1ccccc1,-5.06,
CCOc1ccccc1NS(=O)(=O)c1ccc(-c2cnc(C3CC3)o2)cc1,-100,
CCS(=O)(=O)c1ncc(Cl)c(C(=O)NCc2ccccc2)n1,,10.4 µM (active)

# Source: PubChem BioAssay AID651791 (National Center for Advancing Translational Sciences (NCATS), 2012)
